Compounds with a hit are over-represented: about 2.1% of the library has one in this group of screens.
APP transl inh: inhibitors of APP translation via 5'UTR reporter, primary screen, APP 5'UTR luciferase, SH-SY5Y cells. SH-SY5Y APP 5'UTR-luciferase reporter, luminescence. inhibition, % at 2 µM. 190,000 compounds, 0.82% hits. AID 1285, 2008;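 active means inhibition above a set limit, derived from the sample mean plus 3 SD, cut at about 45% in these data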
BaF3 parental: parental Ba/F3 cell viability inhibition, counter-screen for JAK2V617F inhibitor project, murine pro-B, CellTiter-Glo luminescence; CellTiter-Glo ATP luminescence; inhibition, % at 5.6 µM; 220,000 compounds, 1.1% hits; AID 1486, 2009;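 active means inhibition above a per-campaign cutoff, the mean inhibition of all tested compounds plus 3 SD, cut at about 27% in these data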;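 further: 0% = DMSO wells and 100% = JAK Inhibitor I control wells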
IEC-6 tox: cytotoxicity in IEC-6 intestinal epithelial cells, primary screen, cytotoxicity control for KLF5 inhibitor project, cell-based, luminescence; IEC-6 cytotoxicity, luminescence viability; inhibition, % at 5 µM; 290,000 compounds, 0.78% hits; AID 1825, 2009;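 further: 0% = plate median of test compound wells and 100% = cytotoxic reference compound wells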
aSyn 5UTR inh: MLPCN primary screen, SNCA 5' untranslated region | alpha-synuclein 5'UTR reporter, inhibitor activity | inhibition, % (tested at 7.5 µM) | 300,000 compounds, 0.82% hits; in the data active means inhibition above about 60%;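 further: H4 neuroglioblastoma cells stably carrying SNCA 5'UTR luciferase fusion; 0% = DMSO wells and 100% = positive control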
Ba/F3 V617F tox: reduced viability of JAK2V617F-dependent Ba/F3 cells, primary screen, JAK2V617F inhibitor project, cell-based, Ba/F3 EpoR-JAK2V617F, luminescence | ATP luminescence | inhibition, % at 5.6 µM | 220,000 compounds, 1.1% hits;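 active means inhibition above the campaign mean plus 3 SD over all tested compounds, cut at about 24% in these data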;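 further: cytokine-independent growth of Ba/F3 cells driven by EpoR plus mutant JAK2; 0% = DMSO-treated cells and 100% = JAK inhibitor I control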
KLF5 inh: KLF5 expression inhibitors, primary screen, DLD-1 cells, luminescence | DLD-1 KLF5 promoter-luciferase reporter | inhibition, % at 5 µM | 290,000 compounds, 0.23% hits | AID 1700, 2009;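 active means inhibition above a per-plate limit of that plate's mean compound inhibition plus 3 SD, cut at about 60% in these data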;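 further: 0% = DMSO wells and 100% = LY294002 at 200 µM; higher means less KLF5 promoter-driven luciferase light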
IEC-6 tox confirm: cytotoxic compounds in IEC-6 epithelial cells, confirmation, cytotoxicity control, cell-based, luminescence | inhibition, % at 5 µM | 1,900 compounds, 63% hits | IEC-6 rat intestinal epithelial viability | shares compounds with IEC-6 tox;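 further: 0% = vehicle and 100% = reference cytotoxic drug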
* marks the source's active call; other numbers are inactive results; · = no result shown. Unless noted, no stated cut-off is given here; in the data, active means inhibition above about 22%; inactive means the rest.

SMILES	APP transl inh	BaF3 parental	IEC-6 tox	aSyn 5UTR inh	Ba/F3 V617F tox	KLF5 inh	IEC-6 tox confirm
CC(C)(C)c1ccc(Cn2c(=O)cnc3ccccc32)cc1	·	·	24*	-37	·	19	8
CC(C)n1cc(NC(=O)c2cc(-c3ccccc3)on2)cn1	77*	28*	64*	-218	41*	-3	46*
CCC1CCCCN1C(=O)Cn1nc([N+](=O)[O-])c(Cl)c1C (centres undefined)	-12	3	2	-1	3	11	·
CC(C)c1ccc(NC(=O)Nc2cnccn2)cc1	·	·	42*	-212	·	-82	15
CC(=O)Oc1ccc(C(=O)O)cc1OC(C)=O	4	-2	-5	18	-3	5	·
CN(C)CCCN(Cc1cc2cc3c(cc2[nH]c1=O)OCO3)C(=S)Nc1ccccc1	-1	7	1	-51	4	3	·
Cc1noc(C)c1CSCC(=O)Nc1ccccc1N1CCCCC1	·	·	·	5	·	·	·
O=C1C(Cl)=C(Nc2ccc(O)cc2)C(=O)c2ccccc21	·	59*	102*	-59	39*	48	56*
Cc1ccc2[nH]c3c(c2c1)CN(C(=O)CN1CCN(c2cccc(C)c2C)CC1)CC3	-9	4	-2	15	-2	-26	·
Cc1ccc(C(=O)c2cc([N+](=O)[O-])ccc2N2CCCCC2)cc1C	94*	75*	58*	56	83*	3	61*
Cc1ccccc1OCC(=O)Nc1ccc2c(c1)C(=O)N(CCC(=O)O)C2=O	·	·	-1	-15	·	-11	·
COc1ccc(NC(=O)CN(C)C(=O)C(C)Oc2ccc(Br)cc2)cc1 (centres undefined)	·	·	·	16	·	·	·
Oc1oc(-c2ccco2)nc1C=Nc1cccc(Cl)c1	-1	8	0	-15	-1	-19	·
Cc1ccc(NC(=O)CN2CCCCCC2)cc1[N+](=O)[O-]	-20	9	-3	-90	-3	-20	·
BrC(/C=C\c1ccccc1)=N/Nc1nc(N2CCOCC2)nc(N2CCOCC2)n1	27	-2	-4	-27	-1	-19	·
Cc1cccc(CS(=O)(=O)c2ncc(Cl)c(C(=O)NCc3ccccc3)n2)c1	·	·	62*	64*	·	7	29*
CCOC(=O)c1[nH]c(C)c(/C(O)=C2\C(=O)C(=O)N(CCN3CCOCC3)C2c2cccs2)c1C (centres undefined)	23	0	26*	3	-1	-10	6
COc1cc(OC)cc(-c2nc3nc(C)c(CCC(=O)NCC(OC)OC)c(C)n3n2)c1	10	8	-3	-10	3	-11	·
Cc1cc2cc3c(cc2nc1SCC(=O)N1CCCC1)OCCO3	·	·	30*	2	·	-4	38*
CCS(=O)(=O)N1CCC(C(=O)O)CC1	-6	-1	3	7	-3	-11	·
COc1ccccc1CN1CC(C(=O)N(C)Cc2[nH]c3ccccc3c2C)CCC1=O (centres undefined)	·	·	6	2	·	2	·
O=C(CCCl)Nc1nc2c(s1)CCc1ccccc1-2	·	·	30*	33	·	-14	18
COc1ccc(N2CC(C(=O)NCCC3=CCCCC3)CC2=O)c(OC)c1 (centres undefined)	·	·	·	7	·	·	·
CCS(=O)(=O)Nc1cccc(C2=NN(C(=O)c3ccco3)C(c3ccco3)C2)c1 (centres undefined)	·	·	47*	-73	·	46	22*
O=C(Nn1cnnc1)c1cc2c(s1)CCCC2	6	3	-3	-15	-1	-10	·
SMILES	APP transl inh	BaF3 parental	IEC-6 tox	aSyn 5UTR inh	Ba/F3 V617F tox	KLF5 inh	IEC-6 tox confirm
CCN(CC)CCOc1ccc2c(c1)C(=NO)c1cc(OCCN(CC)CC)ccc1-2	33	19	37*	8	18	4	21
CCCCNc1ncnc2c1cnn2-c1ccccc1	-102	66*	38*	-260	64*	-42	29*
CC[C@H](C)C(=O)O[C@H]1C[C@@H](C)C=C2C=C[C@H](C)[C@H](CC[C@@H]3C[C@@H](O)CC(=O)O3)[C@H]21	8	8	-3	5	3	-23	·
CN=c1scc(-c2ccc([N+](=O)[O-])cc2)n1/N=C/c1ccco1	-196	8	-4	-59	1	-117	·
CCN(c1ccccc1)S(=O)(=O)c1ccc(Cl)c(NC(=O)COC(=O)c2cc(O)c3ccccc3c2O)c1	·	-3	32*	13	-3	8	7
CC(=O)Nc1ccc(NC(=O)c2nc(S(=O)(=O)Cc3cccc(C)c3)ncc2Cl)cc1	·	·	36*	44	·	34	16
Cc1ccc(NC(=O)c2nc(S(=O)(=O)Cc3ccccc3)ncc2Cl)cc1	·	·	97*	36	·	13	19
S=C(NCCN1CCOCC1)N/N=C/c1cccs1	·	·	30*	7	·	-45	-15
O=c1[nH]c(/C=C/c2ccc(Br)cc2)nc2ccccc12	·	·	1	-169	·	-28	·
O=C(Cc1ccc(-n2cccc2)cc1)NCc1cccs1	94*	79*	73*	40	83*	43	59*
CC(OC(=O)c1nc(Cl)ccc1Cl)C(=O)Nc1ccc2c(c1)OCCO2 (centres undefined)	·	·	·	-10	·	·	·
CCOC(=O)c1c(S(=O)(=O)NCC(=O)Nc2cc(C)ccc2OC)c(C)n(C)c1C	·	·	4	21	·	-13	·
CN(C)c1ccc(N=C/C=C2\N(C)c3ccccc3C2(C)C)cc1	-143	11	3	-114	2	-116	·
COc1cc(/C=C/c2nc3ccc([N+](=O)[O-])cc3s2)ccc1OCC(=O)O	·	4	-4	-17	-2	-8	·
Cc1cccc(CS(=O)(=O)c2ncc(Cl)c(C(=O)NCc3ccc4c(c3)OCO4)n2)c1	·	·	31*	41	·	25	33*
Cc1[nH]c(C)c(S(=O)(=O)NCCc2ccccc2)c1C(=O)N1CCCCC1	·	·	-5	-6	·	-19	·
CCOC(=O)Nc1nc(-c2ccccc2)c(C(=O)c2ccccc2)s1	94*	80*	86*	117*	80*	55	58*
Cc1ccc2sc(N(CCCN(C)C)C(=O)c3ccc(Br)s3)nc2c1C	3	1	2	-47	-5	-12	·
C=CCn1c(SCc2c(C)noc2C)nc2ccccc2c1=O	94*	72*	83*	80*	71*	58	57*
C#CCSc1nc(=O)c2cccnc2n1-c1ccc(C)cc1	·	-7	-5	15	-4	7	·
CCN(CC)CCC(=O)Nc1cccc2c1C(=O)c1ccccc1C2=O	·	68*	26*	-5	85*	23	24*
Cc1ccc(Cl)cc1N1CCN(C(=S)NCCc2ccccc2)CC1	-14	7	-3	-13	0	-32	·
CCCCCCn1ccc(=N)cc1	2	69*	28*	13	92*	6	26*
CS(=O)(=O)c1ccc(NC(=O)c2cccc(S(=O)(=O)N3CCN(Cc4ccccc4)CC3)c2)cc1	·	·	-8	16	·	-31	·
